Laboratory results reported in PubChem BioAssay AID2535 (National Center for Advancing Translational Sciences (NCATS), 2010).
Calls of active or inactive are those of the source. Calls follow the shape of the dose curve; as a rule, active = well fitted curve in the direction sought with a large enough effect; inconclusive = small, poorly fitted or top-dose-only effect, or effect the other way, or another doubt; inactive = no such curve, though single readings can be large or run the other way.

Each molecule was assayed against Pyruvate kinase PKLR (Homo sapiens) (UniProt P30613) (assay: Secondary Concentration-Response Assay for Activators of Human Liver Pyruvate Kinase: for Probe SAR). Conditions: purified hPK-L, ATP production, Kinase-Glo luminescence; series mostly up to 58.3 µM.
In short: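 Luciferase-coupled luminescence (Kinase-Glo) reports ATP made by 0.1 nM hPK-L from 0.5 mM PEP (at Km) and 0.1 mM ADP (about 10-fold below Km); pH 7.2 imidazole buffer, 1 h room temperature, in concentration-response format.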

Chain of Pyruvate kinase PKLR (Homo sapiens) (P30613 whole entry, looked up): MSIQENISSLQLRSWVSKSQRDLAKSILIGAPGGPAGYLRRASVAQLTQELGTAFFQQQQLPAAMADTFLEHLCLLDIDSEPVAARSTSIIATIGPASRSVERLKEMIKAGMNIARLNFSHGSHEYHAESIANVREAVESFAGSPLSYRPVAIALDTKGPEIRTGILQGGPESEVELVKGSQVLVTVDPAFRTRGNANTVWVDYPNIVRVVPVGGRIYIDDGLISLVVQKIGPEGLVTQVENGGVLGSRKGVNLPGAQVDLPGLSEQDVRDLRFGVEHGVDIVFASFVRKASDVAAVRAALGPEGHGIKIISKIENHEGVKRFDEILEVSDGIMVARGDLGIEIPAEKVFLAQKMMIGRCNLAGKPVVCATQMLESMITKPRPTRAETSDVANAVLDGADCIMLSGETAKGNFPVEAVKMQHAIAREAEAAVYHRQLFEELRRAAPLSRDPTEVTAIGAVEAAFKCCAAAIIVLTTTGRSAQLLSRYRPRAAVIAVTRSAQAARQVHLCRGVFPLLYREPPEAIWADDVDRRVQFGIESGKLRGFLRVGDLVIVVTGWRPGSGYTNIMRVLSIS

outcome, inactive:
Cc1ccc(NC(=O)c2ccc3c(c2)CCC(=O)N3)cc1C
O=S1(=O)N=C(Oc2ccccc2Cl)c2ccccc21
Cc1ccc(-c2nc3ccccn3c2Nc2ccc(F)cc2)o1
Cc1ccn2c(NC3CCCCC3)c(-c3ccc(C)o3)nc2c1
O=C1c2ccccc2C(=O)N1c1cccc(O)c1
Cc1cc(N2C(=O)c3ccccc3C2=O)n[nH]1
CCNc1cccc(S(=O)(=O)N2CCCN(S(=O)(=O)c3ccc4c(c3)OCCO4)CC2)c1
COc1ccc(OC2=NS(=O)(=O)c3ccccc32)cc1
Cc1ccc(NS(=O)(=O)c2cc3c(cc2-c2ccco2)NC(=O)CO3)cc1C
O=C1c2ccccc2C(=O)N1c1cccc2cccnc12
Cc1ccc(NS(=O)(=O)c2cc3c(cc2N2CCC2)NC(=O)CC3)cc1C
O=C1CCc2cc([S+](=O)([O-])Nc3ccc(N[S+](=O)([O-])c4ccc5c(c4)CCC(=O)N5)cc3)ccc2N1
O=C1CCc2cc(S(=O)(=O)Nc3ccccc3-c3ccccc3)ccc2N1
Cc1c(Cl)cccc1NS(=O)(=O)c1cc2c(cc1Cl)CCC(=O)N2
COc1ccc(NS(=O)(=O)c2ccc3c(c2)CCC(=O)N3)cc1
Cc1ccc(NS(=O)(=O)c2ccc3c(c2)CCC(C)(C)O3)cc1C
Cc1ccc(NS(=O)(=O)c2ccc(F)cc2)cc1C
O=C1CCc2cc(Cl)c(S(=O)(=O)Nc3ccc(Cl)c(Cl)c3)cc2N1
